Our source for the Inhibition values is ChEMBL document CHEMBL1157539, “Thousands of chemical starting points for antimalarial lead identification” (Nature, 2010).

As usually defined, the Inhibition is the share of the control response that was lost under treatment. Read a high Inhibition as strong suppression.

Common to all, as to format: functional
In assay [1] the test system is Plasmodium falciparum. Description: GSK_TCMDC: Inhibition of Plasmodium falciparum 3D7 in whole red blood cells, using parasite LDH activity as an index of growth. Test compounds present at 2uM.
The test system of assay [2] is Plasmodium falciparum. Description: GSK_TCMDC: Inhibition of Plasmodium falciparum Dd2 in whole red blood cells, using parasite LDH activity as an index of growth. Test compounds present at 2uM.
The next assay concerns HepG2. As to the kind of experiment: GSK_TCMDC: Percent inhibition of human HepG2 cell line. Test compounds present at 10uM.

As to `COc1ccccc1CCNc1ncnc2c1[nH]c1ccc(F)cc12`, the Inhibition is 95% with Plasmodium falciparum [1], 68% with Plasmodium falciparum [2] and 49% in the assay on HepG2.
The matching figures for `CCN(CCCN1CCCCC1)c1cc(C)nc(Nc2ccc(C)cc2C(F)(F)F)n1.O=C(O)C(F)(F)F`: 100%, 35% and 23%.
The matching figures for `CCCNC(=O)c1cncc(-c2ccc(CNCCCc3ccccc3)cc2)c1.O=C(O)C(F)(F)F`: 100%, 29% and 0%.
The matching figures for `Cc1cccc2nc(-c3ccc(-c4cccc(C(=O)NCCc5cn(C)cn5)c4)s3)[nH]c12`: 92%, 17% and 27%.
For `CCN(CC)CCN(Cc1ccc(-c2ccc(C(F)(F)F)cc2)cc1)C(=O)Cn1c(CCc2cccc(F)c2F)nc(=O)c2ccc(C(F)(F)F)cc21.O=C(O)C(O)C(O)C(=O)O`, the results for the Inhibition in the assay on Plasmodium falciparum [1], in the assay with Plasmodium falciparum [2] and with HepG2 were 99%, 55% and 19%, respectively.
As for `O=C(Nc1ccc(OC2CCN(Cc3ccc(F)cc3)CC2)c(Cl)c1)c1cccs1.O=C(O)C(F)(F)F`, the Inhibition in the assay on Plasmodium falciparum [1] was found to be 95%; in the assay on Plasmodium falciparum [2], 96%; in the assay on HepG2, 7%.
The matching figures for `CNCCNCc1ccc(-c2cccc(-c3nc4cc(F)ccc4[nH]3)c2)cc1.O=C(O)C(F)(F)F`: 93%, 1% and 10%.
The matching figures for `Cl.N=C(N)NN=C1C=Cc2cccc3cccc1c23`: 100%, 49% and 9%.
The corresponding values for `COc1cc(Cc2cnc(N)nc2N)cc(OCCCc2cc(OCc3ccccc3)no2)c1OC` are 86%, 4% and 30%.
On to `C=CC[C@H](NC(=O)c1ccc(NS(=O)(=O)c2ccc3nc(N)[nH]c(=O)c3c2)cc1)C(=O)OCCCC`, for which the Inhibition with Plasmodium falciparum [1] came out at 97%; in the assay on Plasmodium falciparum [2], 2%; in the assay with HepG2, 61%.
The corresponding values for `O=c1cc(NCCCNC2CCCc3c2cc(Cl)c(Cl)c3Cl)[nH]c2ccccc12` (stereo not given) are 100%, 64% and 6%.
The corresponding values for `Cc1cccc(CNc2nc(C)cc(N[C@@H](Cc3ccccc3)C(=O)NC3CCCC3)n2)c1.O=C(O)C(F)(F)F` are 100%, 97% and 51%.
The corresponding values for `CC(C)(Oc1c(C2CCN(CCCCNC(=O)c3ccc(-c4ccc(Cl)cc4)cc3)CC2)ccc2c1CCCC2)C(N)=O` are 93%, 5% and 100%.
For the compound `CC(C)c1cccc(OCC2CCN(c3ncc(C(=O)NC4CC4)cc3Cl)CC2)c1`, the Inhibition in the assay on Plasmodium falciparum [1] is given as 94%; in the assay with Plasmodium falciparum [2], 95%; in the assay with HepG2 it was 9%.
As for `Cc1cnc(Nc2cccc(CCN3CCOCC3)c2)nc1NC(C)C.Cl`, the Inhibition in the assay with Plasmodium falciparum [1] amounted to 97%; in the assay on Plasmodium falciparum [2], 76%; in the assay on HepG2 it was 53%.
The corresponding values for `Cl.Clc1ccc(OCc2ccccc2)c(Cc2ccc(-c3nc4cnccc4[nH]3)o2)c1` are 99%, 6% and 2%.
The corresponding values for `CC(C)(C)c1ccc(CNC(=O)/C=C/c2ccc(-c3nc4cc(C(C)(C)C)ccc4[nH]3)cc2)cc1` are 100%, 66% and 35%.
Turning to `Cc1ccc(CN2CCC(Oc3cccc(NC(=O)c4ccc(C(F)(F)F)cc4)c3)CC2)cc1.O=C(O)C(F)(F)F`, the Inhibition turned out to be 92% with Plasmodium falciparum [1], 15% with Plasmodium falciparum [2] and 37% in the assay on HepG2.
The matching figures for `O=C(NCCN1CCCc2ccccc21)C1CCN(c2nc(-c3ccc(Cl)cc3)no2)CC1`: 86%, 62% and 11%.
The matching figures for `Cc1cc(-c2cc3nc4c(c(O)n3n2)CCCC4)c(C)o1`: 94%, 82% and 4%.
The matching figures for `O=C(Cn1c(CCc2cccc(F)c2F)nc(=O)c2ccccc21)N(Cc1ccc(-c2ccc(C(F)(F)F)cc2)cc1)C1CCN(C2=NCCS2)CC1.O=C(O)C(O)C(O)C(=O)O`: 81%, 85% and 62%.
As for `CCc1ccc2c(c1O)CCN(C)C2Cc1ccccc1Cl.Cl` (stereo not given), the Inhibition is reported as 99% in the assay with Plasmodium falciparum [1], 99% with Plasmodium falciparum [2] and 13% in the assay with HepG2.
With `CC(C)(CC1CCCCC1)NC(=O)[C@H](CC1CCCCC1)Nc1ccc(C#N)c2ccccc12.O=C(O)C(F)(F)F`, the Inhibition stood at 98% in the assay on Plasmodium falciparum [1], 52% in the assay on Plasmodium falciparum [2] and 14% in the assay with HepG2.
Take `CCN(CCNC(=O)Nc1cc(C(F)(F)F)cc(C(F)(F)F)c1)c1cccc(C)c1`: the Inhibition in the assay with Plasmodium falciparum [1] is on record as 98%; with Plasmodium falciparum [2], 100%; with HepG2, 0%.
The corresponding values for `Cc1cccc2nc(-c3ccc(-c4ccc(CNCc5ccc(CN)cc5)cc4)cc3)[nH]c12.O=C(O)C(F)(F)F` are 100%, 46% and 14%.
The corresponding values for `Cc1cc(OCCCNc2nc(NCCc3ccc(O)cc3)nc(N3CCNCC3)n2)c(Cl)c(C)c1Cl.O=C(O)C(F)(F)F` are 99%, 8% and 54%.
The corresponding values for `CC(C)CNC(=O)c1cncc(-c2ccc(CNC3Cc4ccccc4C3)cc2)c1.O=C(O)C(F)(F)F` are 99%, 37% and 5%.
For `N#Cc1cccc(C(=O)N2CCOC(CCN3CCC(c4ccccc4)CC3)(c3ccc(Cl)c(Cl)c3)C2)c1` (stereo not given), the results for the Inhibition in the assay with Plasmodium falciparum [1], in the assay on Plasmodium falciparum [2] and with HepG2 were 87%, 49% and 51%, respectively.
In the case of `Cc1ccccc1C1CCN(C2CCC(NC(=O)/C=C/c3cccc(Cl)c3F)CC2)CC1` (stereo not given), the Inhibition is recorded as 100% with Plasmodium falciparum [1], 37% in the assay with Plasmodium falciparum [2] and 87% in the assay on HepG2.
The corresponding values for `Cl.c1ccc2c(C3CCN(CCCCOc4ccc5c(c4)CCN(C4CCC4)CC5)CC3)c[nH]c2c1` are 100%, 100% and 80%.
The corresponding values for `COc1ccc(-c2cccc(NC(=O)c3ccc(Cl)cc3)c2)cc1CN1CCNCC1.O=C(O)C(F)(F)F` are 96%, 22% and 52%.
The matching figures for `CCNc1cc(C(=O)N[C@@H](Cc2ccccc2)[C@H](O)CNC2CCC(C)(C)C2)cc(N2CCCCS2(=O)=O)c1.Cl` (stereo not given in full): 96%, 98% and 3%.
Consider `COc1ccc(CNCc2ccc(F)cc2)cc1-c1ccc(S(=O)(=O)NCCN2CCCC2)cc1.O=C(O)C(F)(F)F`, for which the figures for the Inhibition with Plasmodium falciparum [1], in the assay on Plasmodium falciparum [2] and in the assay with HepG2 were 91%, 25% and 38%, respectively.
The corresponding values for `CCCNCc1ccc(-c2ccc(CN(C(=O)c3nn(-c4ccccc4)nc3C)C3CC3)cc2)nc1.O=C(O)C(F)(F)F` are 100%, 0% and 23%.
The matching figures for `Cc1ccc2c(c1)C1(CC(=O)N(CCc3scnc3C)C1=O)C(=O)N2Cc1ccccc1` (stereo not given): 83%, 73% and 0%.
The corresponding values for `CC1CN(Cc2cccc(C#N)c2)CCN1c1ccc(NC(=O)c2cccs2)cc1.O=C(O)C(F)(F)F` (stereo not given) are 94%, 93% and 4%.
As for `Cl.Nc1c2ccccc2nc2cc([N+](=O)[O-])ccc12`, the Inhibition stood at 98% in the assay on Plasmodium falciparum [1], 26% in the assay on Plasmodium falciparum [2] and 92% with HepG2.
The matching figures for `CCCNCc1ccc(-c2ccc(CN(CCOC)C(=O)[C@H]3CCCO3)cc2)nc1.O=C(O)C(F)(F)F`: 98%, 6% and 1%.
The matching figures for `CCOc1cccc(C(=O)Nc2cccc(CN3CCCN(Cc4cccc(O)c4)CC3)c2)c1.O=C(O)C(F)(F)F`: 85%, 18% and 17%.
The corresponding values for `CC1(C)NC(N)=NC(=N)N1OCc1nc(N)nc(Nc2ccccc2)n1` are 98%, 0% and 3%.
As for `CCOC(=O)C1=C(C)NC(C)=C(C(=O)OCC)C1(C(=O)OCc1ccccc1)c1cccc(C(F)(F)F)c1`, the Inhibition in the assay with Plasmodium falciparum [1] was 88%; in the assay with Plasmodium falciparum [2], 60%; in the assay on HepG2, 0%.
The matching figures for `COc1ccc(C=NNc2nc3ccccc3[nH]2)cc1O`: 95%, 13% and 15%.
The corresponding values for `Nc1c2ccccc2nc2cc(C(F)(F)F)ccc12` are 100%, 49% and 8%.
The corresponding values for `CC(C)(C)c1cc(C(=O)Nc2cccnc2)cc(C(=O)Nc2cccnc2)c1` are 95%, 35% and 0%.
Consider `Cc1cccc2nc(-c3cccc(-c4ccc(NC(=O)c5ccoc5)cc4)c3)[nH]c12`, for which the results for the Inhibition in the assay with Plasmodium falciparum [1], in the assay with Plasmodium falciparum [2] and in the assay with HepG2 were 99%, 56% and 65%, respectively.
In the case of `CC(C)(C)c1nn(-c2ccc(Cl)cc2)c2[nH]c(=O)c(CNC3CCCC3)cc12`, the Inhibition was determined as 99% in the assay on Plasmodium falciparum [1], 99% with Plasmodium falciparum [2] and 0% with HepG2.
For `CCOC(=O)c1ccc(NC(=O)NNC(=O)c2ccc(CCN3CCC(c4nc(COCC(F)(F)F)c(-c5ccc(F)cc5)o4)CC3)cc2)cc1`, the Inhibition in the assay with Plasmodium falciparum [1] stood at 100%; in the assay on Plasmodium falciparum [2], 67%; in the assay with HepG2, 10%.
The corresponding values for `Cc1cc(NC(=O)c2coc3cc(F)c(N4CC(C)N(C)C(C)C4)cc23)cnc1-c1ccc(C#N)cc1.Cl` (stereo not given) are 99%, 71% and 35%.
The matching figures for `CCN(CCO)CCc1cccc(Nc2nccc(-c3c(-c4ccc(NC(=O)N(CC)CC)cc4)nn4ccccc34)n2)c1.Cl`: 100%, 95% and 46%.
The matching figures for `CN1CCC(C(=O)Nc2ccc(-c3ccc(-c4nc5ccccc5[nH]4)cc3)cc2)CC1`: 100%, 94% and 28%.
Turning to `O=C(O)C(F)(F)F.Oc1ccc(CCNc2nc(NCCCOc3ccccc3-c3cccc(C(F)(F)F)c3)nc(N3CCNCC3)n2)cc1`, the Inhibition in the assay on Plasmodium falciparum [1] is 93%; with Plasmodium falciparum [2] it was 5%; in the assay with HepG2, 24%.
The matching figures for `CCOc1ccc(-c2nonc2NC(=O)c2ccco2)cc1OCC`: 97%, 77% and 3%.
`CCC1CCc2cc(N)cc(-c3nc4c(c(C)nn4CC)c(=O)[nH]3)c2O1` (stereo not given): the Inhibition came out at 86% with Plasmodium falciparum [1], 42% in the assay with Plasmodium falciparum [2] and 0% in the assay on HepG2.
The corresponding values for `Cc1cccc(Nc2nc3nonc3nc2Nc2cccc(Cl)c2Cl)c1C` are 91%, 95% and 88%.
For the compound `Clc1ccc(C=NN=c2cc[nH]c3ccccc23)cc1`, the Inhibition was 100% in the assay with Plasmodium falciparum [1], 97% in the assay on Plasmodium falciparum [2] and 5% in the assay on HepG2.
The corresponding values for `C=CCOC(=O)N1CCC(CNCc2ccc(-c3ccc(-c4nc5cc(C(F)(F)F)ccc5[nH]4)cc3)cc2)C1.O=C(O)C(F)(F)F` (stereo not given) are 100%, 98% and 44%.
The matching figures for `CNc1ccc(CNCc2ccc(-c3ccc(-c4nc5cc(F)ccc5[nH]4)cc3)cc2)cc1.O=C(O)C(F)(F)F`: 100%, 95% and 38%.
The matching figures for `O=C(Nc1ccon1)c1cc(-c2cccnc2)nc2ccc(Cl)cc12`: 98%, 76% and 0%.
Take `CC(C)(C)c1ccc(CN2CCC(CNC(=O)c3cc(-c4cccc(Cl)c4)cs3)C2)cc1.O=C(O)C(F)(F)F` (stereo not given): the Inhibition with Plasmodium falciparum [1] is 100%; in the assay with Plasmodium falciparum [2] it was 83%; with HepG2 it was 44%.
The matching figures for `N=C(N)NC(=O)Nc1cc(F)c(Cl)c(Br)c1`: 100%, 50% and 0%.
